Most compounds without a hit are left out; they make up all but 2.4% or so of the library.
Pol kappa inh: DNA polymerase kappa (human) inhibition | Q9UBT6 | purified Pol kappa, fluorescent DNA synthesis assay, 10 min | 0.53% of 400,000 active | AID 588579 | Potency, µM (top dose mostly 107 µM), inactives show at the top dose activity, negative = inhibition, actives largely listed as inhibitors; note: % is set by controls: 0 for no effect and ±100 for the full control effect
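Kinetic fluorescence screen: compound preincubated 15 min RT with 10 nM enzyme; 50 nM substrate (final) initiates; reads at 0/10 min.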
POLH inh: blocks human DNA polymerase eta activity; Q9Y253; recombinant Pol eta, fluorescent DNA replication assay; Potency, µM (highest dose often 114 µM), inactives show top-dose activity change, negative = inhibition, actives largely listed as inhibitors; 1.2% of 390,000 active; AID 588591; note: % is set by controls: 0 for no effect and ±100 for the full control effect
Target sequence (Q9Y253 whole entry, looked up): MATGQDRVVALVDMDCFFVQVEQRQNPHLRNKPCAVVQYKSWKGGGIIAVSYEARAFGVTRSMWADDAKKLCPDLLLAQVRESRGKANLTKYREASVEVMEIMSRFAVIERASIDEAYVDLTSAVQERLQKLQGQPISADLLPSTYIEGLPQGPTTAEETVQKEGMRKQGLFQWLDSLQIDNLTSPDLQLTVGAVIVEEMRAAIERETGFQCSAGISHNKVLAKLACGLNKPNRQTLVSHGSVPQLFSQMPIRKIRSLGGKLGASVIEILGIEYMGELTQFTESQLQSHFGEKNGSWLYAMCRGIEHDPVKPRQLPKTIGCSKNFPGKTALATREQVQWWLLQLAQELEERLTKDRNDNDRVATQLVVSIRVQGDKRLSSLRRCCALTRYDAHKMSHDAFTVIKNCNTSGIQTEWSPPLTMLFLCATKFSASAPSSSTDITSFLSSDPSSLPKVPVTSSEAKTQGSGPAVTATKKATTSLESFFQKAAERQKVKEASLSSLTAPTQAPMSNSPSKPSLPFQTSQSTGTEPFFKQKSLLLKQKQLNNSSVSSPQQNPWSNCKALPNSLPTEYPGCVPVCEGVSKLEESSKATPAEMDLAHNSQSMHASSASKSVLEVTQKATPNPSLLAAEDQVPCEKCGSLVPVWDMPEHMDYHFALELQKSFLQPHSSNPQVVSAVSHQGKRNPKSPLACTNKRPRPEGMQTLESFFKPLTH
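Pol eta (10 nM) was preincubated with compounds for 15 min at room temperature, after which fluorescent replication substrate (50 nM final) was added to start the reaction. Fluorescence was read kinetically at 0 and 10 min.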
POLB inh: blocks human DNA polymerase beta activity; 1.3% of 340,000 active; Potency, µM (series often up to 114 µM), inactives show at the top dose activity change, negative = inhibition, hits mostly inhibitors; Pol beta primer extension/strand displacement, fluorescence kinetic; note: % is set by controls: 0 for no effect and ±100 for the full control effect
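10 nM enzyme + cpd, 15 min RT; start with substrate 50 nM final; read 0 min and after 10 min RT. Corrected, normalized data; 4-parameter Hill curve fit.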
L3MBTL1 block: blocks human L3MBTL1 | Q9Y468 | AlphaScreen L3MBTL1–H3K9me1 peptide binding | Potency, µM (titrated, usually from 57.1 µM), inactives show at the highest dose activity, negative = inhibition, usual class: inhibitors | 0.66% of 230,000 active | AID 485360; note: % is set by controls: 0 for no effect and ±100 for the full control effect; nearly all actives have a fitted effect of over 60% in size
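First, the protein-peptide complex forms for 30 min at room temperature (L3MBTL1 50 nM, biotinylated H3K9me1 peptide 75 nM). Next, compounds are pin-transferred and incubated 30 min. Finally, AlphaScreen beads are added and read after 30 min.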
Pol iota inh: blocks human DNA polymerase iota activity; Pol iota fluorescent replication assay, 10 min; AID 588590; 1% of 390,000 active; Potency, µM (highest dose often 115 µM), for the others: top-dose activity, negative = inhibition, usual class: inhibitors
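Pol iota at 10 nM preincubated 15 min with compounds at room temperature; reaction started with fluorescent substrate, 50 nM final. Fluorescence read kinetically at 0 and 10 min; buffer-only wells as negative control.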
Numbers without * were called inactive; u = inconclusive; x = no result shown; ! = a repeat was not active; [ ] = remark or other dose. Calls come from the whole dose curve; as a rule, active = well fitted curve in the direction sought with a large enough effect; inconclusive = small, poorly fitted or top-dose-only effect, or another doubt; inactive = no such curve, though single readings can be large; an effect the other way counts as inactive or inconclusive. Potency is the fitted concentration of half-maximal effect.

SMILES	Pol kappa inh	POLH inh	POLB inh	L3MBTL1 block	Pol iota inh
Cc1ccc(CN(Cc2cc3cc4c(cc3[nH]c2=O)OCCO4)Cc2nnnn2Cc2ccco2)cc1	70.8µM*	u	28.2µM*	x	20µM*
CC1=NN(c2ccc(C)cc2)C(=O)/C1=C\c1ccc(Br)s1	-13.8%	u	-16.4%	u	3.55µM*
COc1ccc2[nH]c(=O)c(CN(C3CCCCC3)C(c3nnnn3Cc3ccco3)C(C)C)cc2c1 (configuration not stated)	u	17.8µM*	35.5µM*	u	15.8µM*
COc1cc(/C=N\NC(=O)c2ccc(-c3ccccc3)cc2)cc(Br)c1O	-38.8%	u	39.8µM*	x	u
CCOC(=O)CSc1ccc2nnc(-c3cccs3)n2n1	-7.5%	-7.8%	7.0%	u	-18.6%
CCC(=O)N1CCc2cc(Br)cc(S(=O)(=O)N3CCCC(C(=O)NCc4ccccc4)C3)c21 (configuration not stated)	-11.6%	-7.5%	2.8%	x	79.4µM*
O=[N+]([O-])c1c(NCCCO)cc(SCc2ccco2)c2nonc12	-4.5%	12.8%	50.1µM*	-3.4%	4.1%
CC(=O)OCCNc1cc(SCc2ccco2)c2nonc2c1[N+](=O)[O-]	79.4µM*	u	u	-7.0%	17.8µM*
O=C(CSc1nc(-c2ccccc2)nc2ccccc12)Nc1cccc(C(=O)O)c1	0.6%	35.5µM*	-0.1%	-6.2%	u
COc1cccc(C(=O)/C=C/Nc2ccc(S(=O)(=O)Nc3cnc4ccccc4n3)cc2)c1	-14.4%	15.8µM*	2.7%	1.9%	u
CCc1ccc(NC(=O)CSc2nc(=O)n(Cc3ccco3)c3c2CCC3)cc1	2.3%[60.1 µM]	-20.7%	-3.4%	x	-2.2%
CCOC(=O)/C(C#N)=C\c1ccco1	-19.7%	-7.6%	39.8µM*	-3.4%	u
O=C(C=Cc1ccco1)c1ccco1	u	-1.1%	x	x	u
Cc1ccc2c(=O)c3ccccc3n(CCCN)c2c1C	7.94µM*!	x	x	x	x
CC(C)N(C(=O)Nc1ccc2nsnc2c1)C(C)C	50.1µM*	8.91µM*	10µM*	-75.8%	1µM*
Cc1cc(N(C)C)cc(C)c1/C=C/c1cc[n+](C)c2ccccc12	-18.4%	x	x	x	57.8%
COc1cc(O)c2c(=O)c(O)c(-c3ccc(O)c(O)c3)oc2c1	0.947µM*	x	x	x	x
Clc1ccc(-c2csc3ncnc(Sc4nnnn4C4CC4)c23)cc1	-2.4%	x	x	x	-16.9%
Fc1ccc(COc2ccc(/C=N/n3cnnc3)cc2)cc1	-3.1%	-9.7%	4.9%	-2.4%	-19.9%
Cc1ccc(C)c(NC(=O)CN2C(=O)CCc3ccccc32)c1	u	-6.3%	22.4µM*	x	79.4µM*
COc1ccc(NC(=S)Nc2ccc3nsnc3c2)cc1	0.4%	7.08µM*	-0.1%	-5.8%	3.55µM*
COc1ccc(-c2cc(C(F)(F)F)c(C#N)c(SCC(=O)Nc3ccc(F)cc3)n2)cc1	-10.5%	-18.5%	12.4%	x	0.0%
COc1ccc(NC(=O)c2cc(-c3ccccc3Cl)on2)cc1OC	u	-4.3%	16.1%	3.6%	79.4µM*
CNC(=O)CN(CCc1ccccc1)S(=O)(=O)c1ccc(OC)cc1	-0.6%	-19.0%	1.0%	x	26.0%
Cc1cc(N)c2cc(NC(=O)Nc3ccc4nc(C)cc(N)c4c3)ccc2n1	6.31µM*	x	x	x	x
SMILES	Pol kappa inh	POLH inh	POLB inh	L3MBTL1 block	Pol iota inh
CC(=O)OCCBr	14.3%[60.1 µM]	x	x	x	x
Oc1ccc2c(c1)C1CCCC1(N1CCOCC1)O2 (configuration not stated)	-12.9%	-11.0%	3.5%	31.6µM*	u
CC(C)Cn1c(=O)c2ccccc2n2c(CCC(=O)Nc3cccc(Cl)c3)nnc12	6.2%	-10.3%	33.6%	x	26.5%
CCCCCCC[n+]1ccc(/C=C/c2c[nH]c3ccccc23)c2ccccc21	31.6µM*	x	x	x	u
CC(C)C[C@H](NC(=O)[C@H]1O[C@@H]1C(=O)O)C(=O)NCCCCN=C(N)N	17.6%[60.1 µM]	x	x	x	x
c1ccc(-c2[nH]ncc2-c2ccnc3ccccc23)nc1	7.9%[60.1 µM]	x	x	x	x
Nc1ccc(C(=O)O)c(O)c1	-12.8%	-13.4%	-13.0%	5.1%	-12.9%
Oc1ccc2ccccc2c1N=Nc1ccccc1F	-6.3%	-10.7%	-21.6%	8.91µM*	12.6%
COc1ccc(C(CC(=O)Nc2cc(Cl)c(OC)cc2OC)N2Cc3ccccc3C2=O)cc1 (configuration not stated)	-6.4%	-11.8%	18.7%	x	6.5%
CC(C)CCCCCCCCCCCCC(=O)NCC(=O)NC1C(O)C(O)C(Nc2ncnc3nc[nH]c23)OC1C(O)CO (configuration not stated)	-9.2%	-18.0%	x	x	7.4%
O=[N+]([O-])c1cc(/C=N\Nc2nc(-c3ccccc3)cs2)ccc1O	-25.1%	79.4µM*	39.8µM*	x	u
COc1cc(C(=O)ONC(=O)c2ccc(OC(F)F)cc2)cc(OC)c1OC	-24.4%	79.4µM*	31.6µM*	x	u
O=c1ccc2ccccc2[nH]1	13.0%[60.1 µM]	x	x	x	x
COc1ccc(CCNC(=O)CSc2ccsc2[N+](=O)[O-])cc1OC	-3.2%[60.1 µM]	-8.2%	u	x	-8.3%
COc1ccc(-c2nc3ccc(C4=C(C)CC(=O)NN4)cc3[nH]2)cc1	-2.0%[19.4 µM]	x	x	x	x
Cn1cnc(S(=O)(=O)N2CCC(C(=O)NCc3ccc(F)cc3)CC2)c1	-9.3%[60.1 µM]	0.8%	0.6%	x	-3.3%
COc1ccc2c(Sc3ccccc3)c(C(=O)NCCN(C)C)[nH]c2c1	-15.7%	-9.6%	4.2%	x	47.3%
COc1ccc(NC(=O)c2ccc3c(SCC(=O)O)c4c(nc3c2)CCCC4)cc1Cl	x	x	-26.8%	2.2%	x
CCOC(=O)C(Cc1ccnc2ccccc12)=NO	-19.2%	-17.7%	x	x	44.7%
Nc1ccc(OC(=O)Nc2ccc(O)cc2)cc1	-8.3%	-13.4%	32.0%	x	20µM*
COc1ccc(/C(O)=C2/C(=O)C(=O)N(Cc3cccnc3)C2c2ccccn2)cc1 (configuration not stated)	-4.7%	-12.1%	3.0%	22.5%[11.4 µM]	-8.2%
O=C(CN1C(=O)COc2ccc(S(=O)(=O)N3CCOCC3)cc21)N1CCN(c2ccc(F)cc2)CC1	0.4%	-19.6%	19.7%	x	18.9%
O=C(c1cccc(S(=O)(=O)NCc2ccccc2)c1)N1CCN(c2ccccc2Cl)CC1	-7.8%	-17.2%	x	x	89.1µM*
CN(C)c1ccc(/C=C2\CCCc3c2nc2ccccc2c3C(=O)O)cc1	-18.1%	6.0%	-9.3%	x	115.5%
Cc1ccc(C(=O)c2cn(Cc3ccc(F)cc3)c3nc(C)ccc3c2=O)cc1	-15.7%	-9.4%	1.3%	x	79.4µM*
O=C(COC(=O)c1cc(-c2cccs2)nc2ccccc12)NCc1ccco1	89.1µM*	11.2µM*	22.4µM*	u	u
CC(C)(C)c1ccc(C(=O)N/C(=C\c2ccco2)C(=O)Nc2ccccc2C(=O)O)cc1	u	35.5µM*	u	x	u
COC(=O)c1cc(C(=O)OCC(=O)c2ccc3c(c2)NC(=O)CO3)cc([N+](=O)[O-])c1	-3.9%	3.3%	x	1.6%	23.2%
